Measurements as given in PubChem BioAssay AID504327 (National Center for Advancing Translational Sciences (NCATS), 2011).
Screen size: about 390,000 compounds; about 820 (0.21%) were called active. A call without a number means that no potency is given here. About 3% were inconclusive and are not listed. The sample holds actives, similar compounds and a random draw of the others, so the mix is not that of the screen. Calls come from the whole dose curve; as a rule, active = well fitted inhibition curve with a large enough effect; inconclusive = small, poorly fitted or top-dose-only effect, or another doubt; inactive = no such curve, though single readings can be large or run the other way.

The compounds below were run against Histone acetyltransferase KAT2A (Homo sapiens) (UniProt Q92830) (assay: qHTS Assay for Inhibitors of GCN5L2). Details: GCN5L2 HAT assay, ThioGlo1 CoA-SH fluorescence; series mostly up to 58.9 µM.
Sequence of Histone acetyltransferase KAT2A (Homo sapiens) (Q92830 whole entry, looked up): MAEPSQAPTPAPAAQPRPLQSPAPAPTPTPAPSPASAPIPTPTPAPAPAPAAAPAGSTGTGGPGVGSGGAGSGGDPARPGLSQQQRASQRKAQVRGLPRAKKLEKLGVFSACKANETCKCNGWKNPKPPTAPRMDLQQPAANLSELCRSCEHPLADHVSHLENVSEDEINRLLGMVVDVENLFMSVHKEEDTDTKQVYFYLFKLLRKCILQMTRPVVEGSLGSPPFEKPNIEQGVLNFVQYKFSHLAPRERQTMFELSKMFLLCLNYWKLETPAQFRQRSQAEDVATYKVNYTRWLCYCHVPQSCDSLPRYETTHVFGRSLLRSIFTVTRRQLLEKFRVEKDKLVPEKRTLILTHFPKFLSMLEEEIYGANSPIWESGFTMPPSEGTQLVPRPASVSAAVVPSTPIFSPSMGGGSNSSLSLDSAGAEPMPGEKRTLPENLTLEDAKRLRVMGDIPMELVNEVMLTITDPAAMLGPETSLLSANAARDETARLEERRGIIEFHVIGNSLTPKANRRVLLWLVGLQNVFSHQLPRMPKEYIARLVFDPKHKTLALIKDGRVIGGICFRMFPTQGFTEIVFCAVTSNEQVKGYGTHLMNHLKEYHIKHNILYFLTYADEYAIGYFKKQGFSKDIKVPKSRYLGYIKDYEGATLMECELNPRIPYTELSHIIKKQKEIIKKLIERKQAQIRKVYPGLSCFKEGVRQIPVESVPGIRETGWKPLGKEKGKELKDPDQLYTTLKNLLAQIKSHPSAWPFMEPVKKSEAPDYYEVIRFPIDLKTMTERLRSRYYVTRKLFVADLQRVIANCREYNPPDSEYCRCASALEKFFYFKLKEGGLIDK
Source text: Histone acetyltransferase (HAT) enzymes transfer a […] group from acetyl-coenzyme A to the epsilon-amino group of conserved lysine residues of N-terminal histone tails. Acetylation results in charge neutralization of this positively charged amino acid, decreasing interactions with the […] backbone and making the DNA more accessible for transcription. HATs have been recognized as an emerging drug target for treatment of cancer, diabetes, asthma, chronic obstructive pulmonary disease, cardiac disease, and viral infection. Protein identified with HAT activity include the […] like 2 (GCN5L2, a.ka. Histone acetyltransferase KAT2A) which acetylates histone H3 at Lys9, 14, 18, 13, and to lesser extent histones H4 and H2B. This activates transcription of the gene by modulating chromatin structure and installing the acetyllysine recognition mark for bromodomain-containing coactivator proteins.
A quantitative high throughput screen was developed to identify small molecule inhibitors. The assay is based on the principle that it measures formation of reduced CoA with the pro-fluorescent maleimide derivative ThioGlo1 that becomes fluorescent upon reaction with the free thiol of CoA.
A large number of artifacts are expected in this primary screen, compounded by the assay format (fluorescent artifacts) and by the high top concentration tested for each substance. This BioAssay data deposition should be used with caution, and counterscreen and secondary assay validation is essential since very few actives from the primary screen are expected to be true inhibitors of GCN5L2.
[2] Yasgar, et al. Compound Management for Quantitative High-Throughput Screening. JALA. 2008 Apr;13(2):79-89.
[3] Inglese, et al. Quantitative high-throughput screening: a titration-based approach that efficiently identifies biological activities in large chemical libraries. Proc Natl Acad Sci. 1;103(31):11473-8. 2006. PMID: 16864780
NIH Molecular Libraries Probe Production Network [MLPCN]
NIH Chemical Genomics Center [NCGC]
Structural Genomics Consortium (SGC)
To each well of a 1,536w plate, 3ul of GCN5L2 (final concentration 20nM, in 50mM HEPES, 0.1mM EDTA (pH 7.5), 0.01% Tween-20 buffer) are added using a Kalypsys dispenser. Only buffer is added to some wells as a control. A Kalypsys pin-tool transferred 23nl of library compound solution in DMSO to each well, as well as the control inhibit garcinol. . Following a 15 min incubation of enzyme with compounds at room temperature, 1ul mixture of ThioGlo1 (50uM final), H3(1-25) peptide (75uM final), and Acetyl-CoA (70uM final) is added. Plates are read immediately on the ViewLux (PerkinElmer) (Ex340nm/Em540nm) for a 0 min read, incubated for 20 min at room temperature, and read again on the ViewLux with the same settings. The initial read was carried out to identify compounds that are potentially fluorescent.
Potency is the fitted concentration of half-maximal effect.

Row | Structure (SMILES) | Potency
1 | CC(C)=CCC/C(C)=C/CC/C(C)=C/CC/C(C)=C/CO | inactive
2 | CCNc1ncc2ncc(=O)n(Cc3cccc(OC)c3)c2n1 | inactive
3 | C=CCC1CCC(=O)N2CCCC12 (stereo unspecified) | inactive
4 | O=C(Nc1cccc(F)c1)N1CC2(CCN(C(=O)c3cnccn3)CC2)C1 | inactive
5 | O=C(c1cnccn1)N1CCC[C@@]2(CCN(Cc3ccncc3)C2)C1 | inactive
6 | CC1(C)O[C@@H]2C[C@@H]3[C@H]4C[C@@H](F)C5=CC(=O)C=C[C@]5(C)[C@@]4(F)[C@@H](O)C[C@]3(C)[C@]2(C(=O)CO)O1 | inactive
7 | CN(Cc1ccco1)c1ncncc1-c1ccoc1 | inactive
8 | Cc1ccc(C2C(C#N)C(C#N)N3CCCN23)cc1 (stereo unspecified) | 22.4 µM (active)
9 | Cc1cc2oc(=O)cc(-c3ccccc3)c2c(C)c1/C=C/c1ccc(F)cc1 | inactive
10 | O=c1ccn([C@@H]2O[C@H](COP(=O)(O)OP(=O)(O)OP(=O)(O)O)[C@@H](O)[C@H]2O)c(=O)[nH]1 | inactive
11 | O=C(Nc1ccccc1)N[C@H]1C[C@H](C(=O)O)Nc2cc(Cl)cc(Cl)c21 | inactive
12 | C=C1O[C@@](CO)(n2cnc3c(N)ncnc32)[C@H](O)[C@@H]1O | inactive
13 | COCCn1c(=O)c(-c2ccccc2)nc2cnc(N3CCOCC3)nc21 | inactive
14 | Nc1ncnc2c1ncn2C1CC(O)C(CO)O1 (stereo unspecified) | inactive
15 | COc1ccc(CC(N)C(=O)NC2C(O)[C@H](n3cnc4c(N(C)C)ncnc43)O[C@@H]2CO)cc1 (stereo partly specified) | inactive
16 | COc1ccccc1-c1cc(NCc2cccs2)ncn1 | inactive

Row | Structure (SMILES) | Potency
17 | N#Cc1ccc(CN2CCCC3(CCN(C(=O)c4ccco4)CC3)C2)cc1 | inactive
18 | CC[C@H](C)[C@H](NC(=O)[C@H](CCCNC(=N)N)NC(=O)[C@H](CCCNC(=N)N)NC(=O)[C@H](CC(C)C)NC(=O)[C@H](Cc1ccccc1)NC(=O)CNC(=O)CNC(=O)[C@@H](N)Cc1ccc(O)cc1)C(=O)N[C@@H](CCCNC(=N)N)C(=O)N1CCC[C@H]1C(=O)N[C@@H](CCCCN)C(=O)N[C@@H](CC(C)C)C(=O)N[C@@H](CCCCN)C(=O)N[C@@H](Cc1c[nH]c2ccccc12)C(=O)N[C@@H](CC(=O)O)C(=O)N[C@@H](CC(N)=O)C(=O)N[C@@H](CCC(N)=O)C(=O)O | inactive
19 | COc1cccc(Nc2ncc3ncc(=O)n(C4CC4)c3n2)c1 | inactive
20 | CC(C)NC(=O)N1CC[C@@]2(CCCN(C(=O)c3ccco3)C2)C1 | inactive
21 | O=C(c1ccncc1)N1CCC2(CCCN(C(c3ccccc3)c3ccccc3)C2)CC1 | inactive
22 | CC(C)[C@@H]1NC(=O)[C@H](Cc2ccccc2)NC(=O)[C@@H](CC(=O)O)NC(=O)CNC(=O)[C@H](CCCNC(=N)N)NC1=O | inactive
23 | Cc1cc(N(C)C)nc(Cl)n1 | inactive
24 | CS(=O)(=O)N1CCC2(CC1)CN(Cc1ccccc1)C2 | inactive
25 | Cc1cccc(CNc2cc(-c3ccccc3Cl)ncn2)c1 | inactive
26 | CCN(Cc1ccncc1)C(=O)[C@@H](CO)c1ccccc1 | inactive
27 | C=CC(=O)c1ccc2ccccc2c1 | inactive
28 | COc1cc2c(cc1OC)CC(=O)N(CCCN(C)C[C@H]1Cc3cc(OC)c(OC)cc31)CC2 | inactive
29 | CCCCCCCCCc1ccc(OCCOCCOCCOCCOCCOCCOCCOCCOCCO)cc1 | inactive
30 | CC1(C)OC2CC3C4CCC5=CC(=O)CCC5(C)C4(F)C(O)CC3(C)[C@]2(C(=O)CCl)O1 (stereo partly specified) | inactive
31 | CCCCC/C=C\CC1OC1CCCCCCCC(=O)O (stereo unspecified) | inactive
